Measured values published in ChEMBL document CHEMBL1961873, “Compounds: GSK PKIS; Assays: Nanosyn kinase panel” (2012).
Values joined by “and” are separate entries in the source; they are usually repeats but may differ in a detail not shown here. Equal entries are not always repeated.

Columns and labels:
[1] = target: T1, 3-phosphoinositide-dependent protein kinase 1 (Homo sapiens) (UniProt O15530); conditions: at 0.1 µM;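 further: values are mean inhibition of PDK1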
T1 sequence (whole entry): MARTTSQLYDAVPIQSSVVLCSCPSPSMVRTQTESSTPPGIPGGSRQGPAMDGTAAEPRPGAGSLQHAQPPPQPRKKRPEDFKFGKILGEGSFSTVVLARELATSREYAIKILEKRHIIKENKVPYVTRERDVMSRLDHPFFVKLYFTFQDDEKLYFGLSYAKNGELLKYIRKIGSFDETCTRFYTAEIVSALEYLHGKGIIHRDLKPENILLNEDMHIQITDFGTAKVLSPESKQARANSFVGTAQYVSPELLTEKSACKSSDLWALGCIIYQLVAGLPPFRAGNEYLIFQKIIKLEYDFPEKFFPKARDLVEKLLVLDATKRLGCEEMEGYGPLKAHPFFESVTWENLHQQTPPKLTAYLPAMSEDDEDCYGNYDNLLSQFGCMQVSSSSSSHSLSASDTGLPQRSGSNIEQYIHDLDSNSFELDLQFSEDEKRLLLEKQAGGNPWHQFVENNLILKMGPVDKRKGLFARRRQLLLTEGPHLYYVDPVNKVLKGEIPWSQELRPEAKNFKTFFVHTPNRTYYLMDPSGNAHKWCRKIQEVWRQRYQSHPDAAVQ

[2] = target: cAMP-dependent protein kinase catalytic subunit alpha (Homo sapiens) (UniProt P17612); conditions: at 0.1 µM
[3] = target: cAMP-dependent protein kinase catalytic subunit alpha (Homo sapiens) (UniProt P17612); conditions: at 1 µM
[4] = target: Protein kinase C alpha type (Homo sapiens) (UniProt P17252); conditions: at 0.1 µM
[5] = target: Protein kinase C alpha type (Homo sapiens) (UniProt P17252); conditions: at 1 µM
[6] = target: Protein kinase C beta type (Homo sapiens) (UniProt P05771); conditions: at 0.1 µM
[7] = target: Protein kinase C beta type (Homo sapiens) (UniProt P05771); conditions: at 1 µM
[8] = target: Protein kinase C eta type (Homo sapiens) (UniProt P24723); conditions: at 0.1 µM
[9] = target: Protein kinase C eta type (Homo sapiens) (UniProt P24723); conditions: at 1 µM
[10] = target: Protein kinase C gamma type (Homo sapiens) (UniProt P05129); conditions: at 0.1 µM;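 further: values are mean percent inhibition of PKC gamma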

Sequence of Protein kinase C eta type (Homo sapiens) (P24723 whole entry): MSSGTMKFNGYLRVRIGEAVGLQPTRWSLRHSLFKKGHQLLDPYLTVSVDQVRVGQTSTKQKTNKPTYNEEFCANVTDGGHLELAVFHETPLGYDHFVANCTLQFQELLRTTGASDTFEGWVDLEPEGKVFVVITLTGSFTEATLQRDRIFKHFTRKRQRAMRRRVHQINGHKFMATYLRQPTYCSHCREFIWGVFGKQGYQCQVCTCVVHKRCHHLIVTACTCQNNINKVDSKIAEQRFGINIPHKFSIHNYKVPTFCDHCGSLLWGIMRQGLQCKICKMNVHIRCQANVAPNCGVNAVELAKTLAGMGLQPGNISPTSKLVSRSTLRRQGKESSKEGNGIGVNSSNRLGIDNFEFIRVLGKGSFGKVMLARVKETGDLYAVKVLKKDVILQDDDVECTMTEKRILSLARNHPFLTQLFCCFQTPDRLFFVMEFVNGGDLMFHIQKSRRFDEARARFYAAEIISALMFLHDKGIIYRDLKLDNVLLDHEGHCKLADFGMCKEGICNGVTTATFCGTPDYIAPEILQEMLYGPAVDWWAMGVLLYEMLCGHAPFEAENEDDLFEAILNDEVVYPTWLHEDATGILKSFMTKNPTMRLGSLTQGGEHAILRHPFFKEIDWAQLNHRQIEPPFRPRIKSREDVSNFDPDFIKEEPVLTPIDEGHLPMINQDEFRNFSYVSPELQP
Sequence of Protein kinase C beta type (Homo sapiens) (P05771 2-671 limits assumed): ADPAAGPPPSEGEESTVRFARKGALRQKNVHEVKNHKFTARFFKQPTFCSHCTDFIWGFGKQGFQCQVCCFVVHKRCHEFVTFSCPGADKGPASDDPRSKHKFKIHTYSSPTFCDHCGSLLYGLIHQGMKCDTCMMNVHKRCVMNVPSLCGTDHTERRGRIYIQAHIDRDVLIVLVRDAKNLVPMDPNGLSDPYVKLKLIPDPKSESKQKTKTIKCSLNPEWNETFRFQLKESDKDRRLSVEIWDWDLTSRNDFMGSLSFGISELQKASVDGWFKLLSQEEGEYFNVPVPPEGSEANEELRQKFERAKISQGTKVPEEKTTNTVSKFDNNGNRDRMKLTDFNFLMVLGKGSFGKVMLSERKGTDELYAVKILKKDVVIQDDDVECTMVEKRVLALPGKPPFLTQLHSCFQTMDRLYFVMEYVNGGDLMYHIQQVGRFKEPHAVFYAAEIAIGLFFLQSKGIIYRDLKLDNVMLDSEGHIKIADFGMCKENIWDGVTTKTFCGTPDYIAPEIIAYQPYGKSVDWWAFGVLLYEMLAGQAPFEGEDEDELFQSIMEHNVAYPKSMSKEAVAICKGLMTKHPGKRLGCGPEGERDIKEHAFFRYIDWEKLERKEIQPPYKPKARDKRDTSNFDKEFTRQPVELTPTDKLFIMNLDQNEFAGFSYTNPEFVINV

SMILES | inhibition [1] | inhibition [2] | inhibition [3] | inhibition [4] | inhibition [5] | inhibition [6] | inhibition [7] | inhibition [8] | inhibition [9] | inhibition [10]
COc1ccc(Nc2ncc(-c3ccccc3)o2)cc1OC | 2.22% | 0.2% | 1.87% | 1.08% | 4.51% | -0.02% | 3.24% | 0.42% | -1.25% | 0.58%
Nc1nonc1-c1nc2cnccc2n1C1CC1 | 2.07% and 2.38% | 5.45% and 2.09% | 36.2% and 35.9% | 1.78% and -0.98% | 15.7% and 16.9% | 45% and 47.9% | 68.3% and 74.8% | 45.9% and 49.3% | 88.8% and 90.8% | 3.3% and 3.29%
COc1c(C(N)=O)cc(-c2ccc(Cl)cc2)cc1-c1ccc(S(N)(=O)=O)cc1 | 1.2% | 3.03% | 4.3% | 0.59% | 1.5% | 0.62% | 3.84% | 1.17% | 5.18% | 1.45%
O=C(O[C@H]1CN[C@H](C#Cc2cc3ncnc(Nc4ccc(OCc5cccc(F)c5)c(Cl)c4)c3s2)C1)N1CCOCC1 | 0.08% | 2.39% | 3.33% | 0.97% | -4.52% | 1.43% | 2.48% | 2.88% | 5.07% | 4.27%
Cc1nnc(-c2cccc(-c3ccc(C(=O)NCC4CC4)cc3)c2)o1 | 2.18% | 1.83% | 2.07% | 0.65% | 1.45% | 2.27% | 3.52% | 3.46% | 6.75% | 1.76%
O=C1Nc2ccccc2/C1=C1\CCc2cc(O)ccc21 | 15.1% | 2.16% | 4.57% | 1.24% | 2.87% | 0.69% | 1.16% | 2.22% | 3.7% | 2.96%
COc1cccc(-n2ncc3c(N/N=C/c4ccc(C(=O)NCCN(C)C)cc4)ncnc32)c1 | 2.52% | 2.29% | 11.4% | 1.03% | 9.37% | 1.2% | 6.99% | 2.52% | 0.62% | 26.3%
CC1=C(C(=O)Nc2ccc3[nH]nc(C)c3c2)C(c2ccc(C(F)(F)F)cc2)CC(=O)N1 (stereo not given) | 1.14% | 3.3% | 26.6% | 0.72% | 7.98% | -0.41% | -0.53% | 3.4% | 9.11% | 4.48%
COC(=O)Nc1nc2cc(Oc3ccc(NC(=O)Nc4ccccc4)cc3)ccc2[nH]1 | 1.31% | 2.49% | 2.15% | -0.02% | 0.51% | 1.53% | 2.12% | 2.8% | 6.1% | 0.41%
CCN1CCC(C(=O)Nc2n[nH]c3nnc(-c4cccc(F)c4F)cc23)CC1 | -0.53% | 0.16% | 0.64% | -0.7% | 0.27% | -0.34% | -0.14% | 0.24% | 0.58% | -1.51%
COc1cccc(Nc2nccc(-c3cnn4ncccc34)n2)c1 | 2.46% | 1.16% | 6.04% | 6.2% | 43.4% | 0.55% | 5.61% | 2.46% | 7.69% | -1.41%
CS(=O)(=O)CCNCc1ccc(-c2ccc3ncnc(Nc4ccc(OCc5cccc(C(F)(F)F)c5)cc4)c3c2)o1 | 0.06% | 1.97% | 4.62% | 1.05% | 2.11% | 1.32% | 0.08% | 6.28% | 4.9% | 2.65%
OCCCNc1nccc(-c2c(-c3ccc(F)cc3)nn3cc(C(F)(F)F)ccc23)n1 | 2.27% | 5.3% | 1.41% | 0.43% | 2.81% | 3.23% | 5.54% | 3.94% | 0.31% | 2.28%
N#Cc1cccc(Nc2ncc(-c3ccccc3)o2)c1 | 0.43% | 0.96% | 1.68% | -0.44% | 0.37% | 0.7% | 2.96% | 0.23% | 2% | -0.01%
CN1CCN(Cc2ccc(-c3cc4ncnc(Nc5ccc(OCc6cccc(F)c6)c(Cl)c5)c4s3)o2)CC1 | 14.8% and 0.07% | 1.2% and 3.28% | 5.56% and 3.03% | 0.64% and 0.88% | 1.87% and 2.52% | -1.25% and 0.04% | 0.12% and 3.28% | 4.86% and 6.13% | 3.75% and 6.04% | 0.69% and 2.55%
O=C(O[C@H]1CN[C@H](C#Cc2cc3ncnc(Nc4ccc5c(cnn5Cc5ccccc5)c4)c3s2)C1)N1CCOCC1 | -1.36% | 0.31% | 1.15% | 0.54% | -0.04% | -0.18% | -6.28% | -1.67% | -2.51% | 1.56%
Fc1cccc(COc2ccc(Nc3ncncc3C#Cc3ccccc3)cc2Cl)c1 | 3.09% | 2.03% | 2.57% | 1.03% | 1.01% | 1.01% | 4.8% | 0.23% | 4.62% | 3.66%
Cc1cc(O)cc(C)c1/C=C/c1cncc(C(=O)OC(C)(C)C)c1 | 1.42% | 1.82% | 3.63% | 0.14% | 0.77% | 0.46% | -1.03% | -1.29% | 3.71% | 3.91%
Cc1cc(O)cc(C)c1/C=C/c1cncc(C(N)=O)c1 | 1.65% | 1.78% | 2.91% | 1.24% | 1.91% | -0.18% | -2.09% | 1.74% | -2.58% | 3.81%

SMILES | inhibition [1] | inhibition [2] | inhibition [3] | inhibition [4] | inhibition [5] | inhibition [6] | inhibition [7] | inhibition [8] | inhibition [9] | inhibition [10]
Nc1nccc(-c2c(-c3ccc(F)cc3)ncn2C2CCNCC2)n1 | -3.23% and 1.39% | -0.37% and 3.2% | 20.2% and 30.2% | 1.33% and 2.68% | 21.7% and 29% | 1.41% and 3.25% | 17.9% and 21.4% | -2.01% and 0.32% | 0.29% and 1.78% | -1.71% and 0.92%
O=C(O[C@H]1CN[C@H](C#Cc2cc3ncnc(Nc4ccc5c(ccn5Cc5cc(F)ccc5F)c4)c3s2)C1)N1CCOCC1 | 2.16% | 1.86% | 1.48% | 0.78% | 2.63% | 1.59% | 1.27% | 5.63% | 3.54% | 1.38%
CS(=O)(=O)Nc1ccc(-c2cc(-c3ccccc3)cc(C(N)=O)c2N)cc1 | -0.56% | 0.69% | -0.07% | 0.46% | 1.59% | -0.05% | -0.92% | 1.6% | 1.53% | 1.15%
c1cnn2ncc(-c3ccnc(NCCCN4CCOCC4)n3)c2c1 | 1.41% | 2.68% | 5.3% | 0.87% | 2.26% | 2.73% | 5.57% | 3.67% | 2.05% | 3.52%
O=C(Nc1n[nH]c2nnc(-c3cccnc3)cc12)C1CC1 | -0.25% | -0.44% | 0.38% | -0.19% | 2.33% | -0.7% | 0.6% | -1.43% | 2.91% | -0.5%
COc1ccc(-c2nn3ncccc3c2-c2ccnc(Nc3ccc(F)c(F)c3)n2)cc1 | 0.91% | 1.99% | 3.24% | 0.39% | 1.74% | 1.53% | 5.16% | 1.15% | 7.16% | 4.72%
Fc1ccc(Nc2nccc(-c3c(-c4ccc(C(F)(F)F)cc4)nn4ncccc34)n2)cc1F | 3.96% | 1.44% | 1.2% | 1.5% | 2.09% | -0.08% | -1.29% | 0.94% | 1.72% | 1.67%
FC(F)(F)CNc1nccc(-c2cnn3ncccc23)n1 | -1.1% | 2.98% | 2.52% | 1.22% | 2.56% | 1.27% | 1.54% | 2.22% | 1.8% | 2%
CC1(C)CC(n2cnc(-c3ccc(F)cc3)c2-c2ccnc(N)n2)CC(C)(C)N1 | 0.82% | 0.29% | 4.01% | 0.96% | 2.63% | 1.89% | 3.35% | 1.68% | -2.97% | -2.6%
COc1cc(N2CCN(C(C)C)CC2)ccc1Nc1nc(Nc2cccc3ncccc23)c2cc[nH]c2n1 | -0.4% | 0.01% | 0.68% | -0.39% | 1.71% | -0.38% | 2.34% | -2.11% | -3.36% | -0.77%
CS(=O)(=O)CCNCc1ccc(-c2ccc3ncnc(Nc4ccc(OCc5ccccc5)cc4)c3c2)o1 | 1.7% | 2.17% | 2.45% | 0.5% | 1.49% | 1.41% | 0.21% | 3.12% | 3.6% | 2.13%
CC1=C(C(=O)Nc2ccc3[nH]ncc3c2)C(c2ccc(F)cc2)N=C(c2ccc(C(F)(F)F)nc2)N1 (stereo not given) | 2.62% | 3.58% | 20.9% | 1.25% | 2.09% | 0.07% | -0.53% | 2.89% | 2.1% | 0.54%
CN(C)CCNC(=O)Nc1ccc(N(C)c2ccnc(Nc3ccc(CS(C)(=O)=O)cc3)n2)cc1 | 2.36% | 2.31% | 5.69% | 1.06% | 1.51% | -0.61% | 0.12% | 5.94% | -2.33% | 2.25%
CN(c1ccc(NC(=O)NCCN2CCOCC2)cc1)c1ccnc(Nc2ccc(CS(C)(=O)=O)cc2)n1 | 0.31% | 1.27% | 4.06% | -0.51% | -0.33% | 0.46% | 1.54% | 4.71% | 5.63% | 2.51%
CC(C)c1ccc(-c2cc(-c3c[nH]nc3-c3ccccn3)ccn2)cc1 | 1.17% | 1.32% | 2.36% | 0.02% | 1.23% | 2.16% | 3.68% | 1.36% | 0.07% | -1.26%
N#Cc1ccc2c(-c3ccnc(NC4CC4)n3)c(-c3ccc(F)cc3)nn2c1 | 0.01% | 1.59% | 0.4% | 0.15% | 1.24% | -1.19% | -0.72% | 2.95% | 0.36% | 1.4%
CNC(=O)c1ncccc1Nc1nc(Nc2cc3c(cc2OC)CCCN3C(=O)CN(C)C)nc2[nH]ccc12 | 3.18% | 1.72% | 2.56% | 1.68% | 10.7% | 1.41% | 1.37% | 2.78% | 1.52% | 5.68%
CCS(=O)(=O)c1ccc(OC)c(Nc2ncc(-c3cccc(C(C)=O)c3)o2)c1 | 0.17% | 1.47% | 1.88% | 0.74% | 0.95% | -0.44% | 3.77% | 3.76% | 3.11% | 2.68%
Nc1ncnc2occ(-c3ccc(NC(=O)Nc4cc(C(F)(F)F)ccc4F)cc3)c12 | 2.41% and -0.72% | 0.57% and -0.25% | 1.31% and -1.17% | 0.16% and -0.04% | 0.52% and -0.37% | 1.05% and -0.26% | 1.13% and 0.29% | 1.5% and 0.01% | 1.23% and -2.29% | -0.11% and -2.32%
